Hits are enriched below; roughly 9.9% of the tested compounds scored in any of these assays.
KB-V1 MDR tox: kills drug-selected multidrug resistant KB-V1 cells. KB-V1 MDR cells viability, CellTiter-Glo, 72 h. Potency, µM (doses to about 46.1 µM), most hits filed as cytotoxic. 400,000 compounds, 3.4% hits. AID 1347076; also: potency is read from the fitted curve at half-maximal effect; % is scaled to controls: 0 for no effect and ±100 for the full control effect; nearly all actives have a fitted effect of over 60% in size
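KB-V1 cells (P-gp-expressing MDR subline of KB-3-1) in phenol-red-free DMEM with 10% FBS were exposed to library compounds over a concentration series for 72 h at 37 degrees C. Viability read by CellTiter-Glo luminescence; concentration-effect curves fitted after normalization.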
KB-3-1 tox: kills parental KB-3-1 adenocarcinoma cells. KB-3-1 viability, CellTiter-Glo ATP luminescence, 72 h. Potency, µM (titrated, usually from 46.1 µM), usual class: cytotoxic. 400,000 compounds, 1.4% hits; also: potency is read from the fitted curve at half-maximal effect; % is scaled to controls: 0 for no effect and ±100 for the full control effect; nearly all actives have a fitted effect of over 60% in size
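72 h, 37 °C compound treatment of KB-3-1 parental cells; CellTiter-Glo added, 10 min, luminescence read. Data corrected against DMSO-only plates and normalized before curve fitting.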
MCF10A rerep: induces DNA re-replication in MCF 10a normal breast cells | MCF 10A DNA re-replication, Hoechst nuclear intensity, 48 h | Potency, µM (titrated, usually from 46.1 µM), for the others: at the highest dose activity, positive = re-replication, most hits filed as activators | 350,000 compounds, 2.9% hits | AID 624296; also: potency is read from the fitted curve at half-maximal effect; % of control where 0% means no effect; nearly all actives have a fitted effect of over 50% in size
SW480 rerep: DNA re-replication induction in SW480 cells; Potency, µM (top dose mostly 46.1 µM), for the others: top-dose re-replication activation, actives largely listed as activators; 340,000 compounds, 1.8% hits; AID 624297; SW480 DNA re-replication, Hoechst DNA content imaging, 48 h; also: potency is read from the fitted curve at half-maximal effect; % of control where 0% means no effect; nearly all actives have a fitted effect of over 55% in size
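Image-based DNA-content assay: after two days of treatment, nuclei were labelled with the DNA dye Hoechst and imaged, and hits were compounds raising the count of nuclei showing high fluorescence intensity.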
IL1B secr inh: inflammasome signaling inhibition, IL-1 beta readout. activity change, % at 57.5 µM. 360,000 compounds, 4.7% hits. THP-1 LPS/ATP IL-1B secretion, AlphaLISA, 16 h; active compounds read low; in the data active = activity change below about -50%; inconclusive = mostly about -30% to -49%; also: % is scaled to controls: 0 for no effect and ±100 for the full control effect
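THP-1 cells pretreated 1 hr with compounds (up to 57.5 uM final), then stimulated with LPS (250 ng/mL final) plus ATP (1.25 mM final); secreted IL-1B measured by AlphaLISA after 16 hr, decreased signal indicating inhibition.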
* = called active by the depositor; i = inactive; ? = inconclusive; . = not tested or not shown; [ ] = dose if it differs, or a comment. Unless noted, calls follow the shape of the dose curve; as a rule, active = well fitted curve in the direction sought with a large enough effect; inconclusive = small, poorly fitted or top-dose-only effect, or another doubt; inactive = no such curve, though single readings can be large; an effect the other way counts as inactive or inconclusive.

SMILES	KB-V1 MDR tox	KB-3-1 tox	MCF10A rerep	SW480 rerep	IL1B secr inh
COc1cc(OC)nc(Nc2nc(C(N)COCc3ccccc3)cs2)n1 (centres undefined)	i	i	.	.	?
O=C(Nc1cccc2c1CCCC2)c1cc([N+](=O)[O-])ccc1Cl	?	23.1µM*	?	-2.9%[9.22 µM]	?
CCc1ccc(-n2c(SCc3ccccc3Cl)nc3[nH]ncc3c2=O)cc1	i	i	.	.	.
CN(C)c1ccc(CNS(=O)(=O)c2ccc3[nH]c4c(c3c2)CCCCC4)cc1	16.4µM*	?	.	.	.
COc1ccc(Cl)c2c1[nH]c1nc(SCc3ccccn3)nnc12	?	i	-1.6%	-4.9%	-81.9*
CCOc1ccc(S(=O)(=O)N2CCC(C(=O)N3CCCCCC3)CC2)cc1C	?	i	4.7%	23.5%	-52.0*
COc1ccc(/C=C/C(=O)NC2CCCCCCC2)cc1S(=O)(=O)N1CCOCC1	23.1µM*	?	?	.	0.0
O=S(=O)(Nc1cc2nc3ccccc3nc2n1Cc1ccccc1)c1ccc(Cl)cc1	i	i	7.31µM*	10µM*	-91.3*
C=CCNc1nc(-c2c(C)nc3ncccn23)cs1	i	i	-3.0%	-6.4%	-4.5
COc1ccc(NC(=O)c2ccc(Cl)nc2)cc1S(=O)(=O)N1CCOCC1	i	?	2.1%	2.1%	35.7
CCCn1c2ccccc2c2cnn(CC(=O)N(Cc3ccccc3)C(C)C)c(=O)c21	i	i	.	.	.
CCCCn1c(SCC(=O)NCc2ccccc2)nc2ccc(N3CCOCC3)cc2c1=O	?	i	20.5%	2.1%	-8.0
O=C(NCC1CCCO1)C1CCCN(S(=O)(=O)c2cc(Cl)ccc2Cl)C1 (centres undefined)	?	i	?	-1.5%	10.4
COc1ccc2nc(Nc3nc(C)c(C(C)=O)s3)sc2c1	18.4µM*	i	?	16.4µM*	-26.9
CCCCn1nc(C(=O)NCc2ccccc2CN2CCCC2)c2ccccc2c1=O	i	i	0.6%	-2.2%	7.5
COc1ccc(NC(=O)CCCOc2cc(=O)n(C)c3ccccc23)c(OC)c1	i	i	.	.	.
CCn1c(=O)c(C(=O)Nc2ccccc2C)c(O)c2ccccc21	i	i	16.2%	-9.1%	15.9
Cc1cc(C)n(-c2nc3ccccc3c(=O)n2OCC#N)n1	?	?	?	16.4µM*	-95.8*
CCOC(=O)N1CCN(CCC(=O)c2ccc(OC)cc2)CC1	i	i	14.6µM*	?	-16.1
Cc1nn(C)cc1CN1CCC(CO)(CCOc2ccccc2)CC1	i	i	-0.6%	-9.2%	0.0
O=C1NC[C@H](Cc2ccccc2)N(C[C@@H]2CCCN2C[C@H](Cc2ccccc2)N2C[C@H](Cc3ccccc3)N(CCc3ccccc3)C(=O)C2=O)C1=O	i	?	.	.	-70.3*
Oc1ccccc1Nc1nc(NCC2CCCO2)c2ccccc2n1 (centres undefined)	16.4µM*	?	?	-0.1%	-109.3*
Cc1ccc(C)c(-c2[nH]ncc2CN2CCCC(CO)(Cc3ccccc3C)C2)c1 (centres undefined)	?	i	?	-1.2%	-79.8*
CCCc1nc2oc3c(NCCN4CCOCC4)ncnc3c2c2c1CCCC2	1.84µM*	i	4.4%	1.6%	-17.6
CCOC(=O)[C@]12CCCC=C1N(Cc1ccccc1)C(=O)[C@H](CC(=O)NCC1CCCCC1)C2	?	i	.	.	?
SMILES	KB-V1 MDR tox	KB-3-1 tox	MCF10A rerep	SW480 rerep	IL1B secr inh
CC(=NCCc1c(C)[nH]c2ccc(OCc3ccccc3)cc12)C1=C(O)CC(c2ccccc2)CC1=O (centres undefined)	?	i	1.0%	2.3%	9.0
CSc1nnc(-c2sccc2OCc2ccc(C)cc2)n1C	18.4µM*	?	?	?	9.4
O=C(c1cccc(N2CCNC2=O)c1)N1CCCC(Nc2cccc(F)c2)C1 (centres undefined)	i	i	?	-3.1%	0.0
Cc1[nH]nc2oc(=O)c(CCO)c(C)c12	i	i	?	16.4µM*	11.6
COC(=O)Cc1ccc(NC(=S)NCCC(C)C)cc1	i	i	-12.3%	-185.2%	8.8
Cc1ccc(N2CCN(C(=O)Nc3cn(CC(C)C)c(=O)c4ccccc34)CC2)c(C)c1	i	i	.	.	.
CN(C)c1cc[n+](CC(=O)Nc2cc(C(F)(F)F)ccc2Cl)cc1	i	i	?	?	?

Source: PubChem
